Reference: publication PMC7819943, “Rice protein-binding microarrays: a tool to detect cis-acting elements near promoter regions in rice”
Over roughly 68,000 sequences, “fluorescence intensity (a.u.)” has its median near 9,100; the highest 2% begin near 16,000. What follows is part of a selection rich in the highest values, with near analogues and random picks from the rest.

The sequences below were run against OsWRKY34 (Oryza sativa, UniProt Q0JBA9 1-250) (assay: protein-binding microarray (RPBM); PBS, 2% BSA, 51.3 ng/ul salmon testes DNA, 50 uM zinc acetate, 200 nM TF, 25 C, 1 h; high values mean tight binding). Details: protein: recombinant; tags: N-terminal polyhistidine and DsRed monomer fusion (pET32a); label: CyDye5-dUTP incorporated in the synthesized complementary strand; 3' TTTTT single-stranded linker to array surface; dsDNA, one strand shown.
Chain of OsWRKY34 (Q0JBA9 entry or part of it): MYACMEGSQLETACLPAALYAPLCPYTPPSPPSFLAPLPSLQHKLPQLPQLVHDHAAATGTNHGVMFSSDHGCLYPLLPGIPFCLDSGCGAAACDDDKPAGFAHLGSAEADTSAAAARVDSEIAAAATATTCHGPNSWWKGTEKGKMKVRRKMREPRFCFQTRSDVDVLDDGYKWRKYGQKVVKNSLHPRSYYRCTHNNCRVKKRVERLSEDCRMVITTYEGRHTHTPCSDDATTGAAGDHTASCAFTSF
Method in brief: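 Transcription factors were made in E. coli BL21-CodonPlus as N-terminal fusions to a polyhistidine tag and DsRed, then purified on Ni–NTA. After primer extension with Cy5-dUTP and blocking with 2% BSA, a custom Agilent array was exposed for 1 h at 25 °C to 200 nM protein in PBS, 2% BSA, salmon testes DNA and 50 µM zinc acetate. Washed arrays were scanned on an Axon 4000B, and the binding signal is per-feature fluorescence intensity in arbitrary units.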

| Sequence | binding signal |
| --- | --- |
| TCACTTTTCATGTACAAAACATGTTGATATTGTGGTTGGTCGGAGTCACCTAGTGCAG | 8200 fluorescence intensity (a.u.) |
| TAAAATTCTGTTCCGCCGCGTTTGCCCTCGTCAACTAATCCGGAGTCACCTAGTGCAG | 9750 fluorescence intensity (a.u.) |
| ATTTTTTATTTCTTTTGTTTCAAATTTCAGTTCTTTTTATCGGAGTCACCTAGTGCAG | 9720 fluorescence intensity (a.u.) |
| TGGGCTTGGTGGAGGTGGCGGGTTTGGAGGCGGAGGTGGCCGGAGTCACCTAGTGCAG | 14400 fluorescence intensity (a.u.) |
| CATGTGTTTGATTTCCTGTTTATATTTTGTTCAGAGTTTCCGGAGTCACCTAGTGCAG | 11700 fluorescence intensity (a.u.) |
| TTGACACCGTTGACTTTTTAGCACATGTTTGACCGTTCGTCGGAGTCACCTAGTGCAG | 35800 fluorescence intensity (a.u.) |
| TCATTGTTCTCACTTCCTCGTCTTGAGCACTTGAGTCTCTCGGAGTCACCTAGTGCAG | 8420 fluorescence intensity (a.u.) |
| CATTTTTCTAATTACAAAGTCCATTTCTTTTTATGTTTTCCGGAGTCACCTAGTGCAG | 8830 fluorescence intensity (a.u.) |
| GGGAAGACGGTGGGGCGGGGACAGAGGTAGGGGAAGGAGGCGGAGTCACCTAGTGCAG | 12600 fluorescence intensity (a.u.) |
| AATGGTTTTATCGTTTTACGTGTGTACACCACTTATATATCGGAGTCACCTAGTGCAG | 8060 fluorescence intensity (a.u.) |
| CCACTTGTACATATACAACTTGTTTTGTGGGGAGGGGTGTCGGAGTCACCTAGTGCAG | 12700 fluorescence intensity (a.u.) |
| CACCTTTTTTTAATTTTTTGGTTTCCAATTTTTATTTTTTCGGAGTCACCTAGTGCAG | 10900 fluorescence intensity (a.u.) |
| AAATCCCCTTGTTACCGCGCGTTGTTTGGTTGTACCGCGCCGGAGTCACCTAGTGCAG | 16600 fluorescence intensity (a.u.) |
| AGTGTCTGACACTACTTAAGAAACCATAGCAGTGCTAAAGCGGAGTCACCTAGTGCAG | 31200 fluorescence intensity (a.u.) |
| GACTTTAGTCAAAGTCATGTTGTTTCAAGTTTGACTAATTCGGAGTCACCTAGTGCAG | 18800 fluorescence intensity (a.u.) |
| TACATCCGTTTCCGTTTCGTTCTGTTCTGTTCTGTTGTTTCGGAGTCACCTAGTGCAG | 29200 fluorescence intensity (a.u.) |
| TAACTTCTCAACTTTTTCACCATCTAAACACAGTCTTCATCGGAGTCACCTAGTGCAG | 8400 fluorescence intensity (a.u.) |
| GTGATCCGGTGCCCTCTGACCCGCAACTTCCTTTTGGCACCGGAGTCACCTAGTGCAG | 8460 fluorescence intensity (a.u.) |
| TGTTCGGTGGGCGAGGAGAGGAGTGGGTGGGAGTGGACTGCGGAGTCACCTAGTGCAG | 8780 fluorescence intensity (a.u.) |
| AAGGGTGTATTTATTGGTGCAATAGCGTTTTTGTTTGACCCGGAGTCACCTAGTGCAG | 8690 fluorescence intensity (a.u.) |
| TTGTTGGGTGCTGAATTGCTGATGTGGTGGGGTGACATGACGGAGTCACCTAGTGCAG | 12500 fluorescence intensity (a.u.) |
| ATCTTTGCCAAAATTTTTCTACTAGTATAATACTATCTCCCGGAGTCACCTAGTGCAG | 8420 fluorescence intensity (a.u.) |
| CCATCAGTTGACCATGTGTTGACCGTTAACTCTCAAGTAACGGAGTCACCTAGTGCAG | 9190 fluorescence intensity (a.u.) |

| Sequence | binding signal |
| --- | --- |
| TTTTGCCCTTTTTCTCTCGCCAGCTCGGACCCGTCGTGACCGGAGTCACCTAGTGCAG | 8730 fluorescence intensity (a.u.) |
| GAATCATGTGCTATCTCGTTAATTATCTGCTCTTTTAGCTCGGAGTCACCTAGTGCAG | 9000 fluorescence intensity (a.u.) |
| ATAAGACGAACGGTCAAATATGTGCTAAAAAGTCAACGGTCGGAGTCACCTAGTGCAG | 16400 fluorescence intensity (a.u.) |
| ATCCGTTTTATATTATAAATCATTTGACTTTTTCTATTAGCGGAGTCACCTAGTGCAG | 8510 fluorescence intensity (a.u.) |
| AAGCGCCTGGTAGCGGAGAGTGGGAAAGAGCTGGCTGGCGCGGAGTCACCTAGTGCAG | 60400 fluorescence intensity (a.u.) |
| GCAGGCGGCGGAGGATTTTTGGGAGGGGAAAACGGCGAGTCGGAGTCACCTAGTGCAG | 8540 fluorescence intensity (a.u.) |
| GGGTGGAGGAGGGGACTTCGGGAGGGCGGTGGCGAGGGCGCGGAGTCACCTAGTGCAG | 16400 fluorescence intensity (a.u.) |
| AGTCTGGATTCTTGGAGGTCAACTTTGGTCAACGGTGGGGCGGAGTCACCTAGTGCAG | 14200 fluorescence intensity (a.u.) |
| GAGGAAATGCCTGGGAGGAGGAGGAGGGACTCGGGGCGGGCGGAGTCACCTAGTGCAG | 13300 fluorescence intensity (a.u.) |
| TACTCCGTACAAATTTTCTTCTGGATCCCACCTCTGCTCTCGGAGTCACCTAGTGCAG | 9050 fluorescence intensity (a.u.) |
| CACAATAGACCACCCGAAACCACATCTTCAACACTTCAATCGGAGTCACCTAGTGCAG | 8530 fluorescence intensity (a.u.) |
| GAGGGGAGGGGTTTGGTTTGCTTGGACACTTTGGTTTGGTCGGAGTCACCTAGTGCAG | 20100 fluorescence intensity (a.u.) |
| AGGCGGAGGAGGGGAGGCGGAAGGGGTTCGCGTCGGCGGCCGGAGTCACCTAGTGCAG | 12200 fluorescence intensity (a.u.) |
| CACCATTGACTTTTTAGCATATGTTTGACCGTTCGTCTTACGGAGTCACCTAGTGCAG | 18200 fluorescence intensity (a.u.) |
| GTTGGGGTGGTTGGTTTGGGGATCCCCTGTTGTACCCTGCCGGAGTCACCTAGTGCAG | 10700 fluorescence intensity (a.u.) |
| ATCCAGTGAGCTCGAGGCTTCCCATCTATCCGCCGTTGGTCGGAGTCACCTAGTGCAG | 8260 fluorescence intensity (a.u.) |
| CACCATTGACTTTTTAGCACATGTTTGACCGTTCGTCTTACGGAGTCACCTAGTGCAG | 14800 fluorescence intensity (a.u.) |
| TATGCCTATCTGAATTGGTTACTGTTCGTTTTTCCACTTACGGAGTCACCTAGTGCAG | 10800 fluorescence intensity (a.u.) |
| CTCGCGCGTGCCCGCCTCTGCTGTTCTTTCTCTCGCCCTCCGGAGTCACCTAGTGCAG | 11400 fluorescence intensity (a.u.) |
| TTATATGATGTTGTTGACTTTTTGACAAATGTTTAATCATCGGAGTCACCTAGTGCAG | 8810 fluorescence intensity (a.u.) |
| GATGTGTTGGCTGTCTTTGTTTTTTTTTTCCTGGTTTACCCGGAGTCACCTAGTGCAG | 14000 fluorescence intensity (a.u.) |
| TTTTATAAATTCGAGCGTGTGCGGGTTTCGTTTTCTCACTCGGAGTCACCTAGTGCAG | 9840 fluorescence intensity (a.u.) |
